# Assay results: PubChem BioAssay AID1527 (The Scripps Research Institute Molecular Screening Center, 2009)
# Out of some 290,000 compounds screened, about 2,600 (0.9%) were called active. The full list was thinned out, with actives kept by preference. Values without a mark were called inactive.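 The calls were made as follows: active = inhibition above the mean of all tested compounds plus 3 SD, cutoff set per screening run (cut at about 7.5% in these data); inactive = the rest.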
# Test system: VIM-2 metallo-beta-lactamase (Pseudomonas aeruginosa)
# Assay: VIM-2 metallo-beta-lactamase inhibitors, primary screen, biochemical, epi-absorbance readout, Pseudomonas aeruginosa enzyme (AID 1527);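 also: red hydrolysis product quenches plate fluorescence so inhibitors raise well fluorescence; 0% = enzyme with DMSO and 100% = DMSO without enzyme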
# Conditions: purified VIM-2, nitrocefin hydrolysis, epi-absorbance fluorescence; at 5.6 µM; stronger effect = higher value
row,SMILES,inhibition
1,O=C(NCC(=O)N1CCN(c2ccccc2F)CC1)c1cccs1,-3.61%
2,Cc1cc(OCCCN2CCN(Cc3ccccc3)CC2)ccc1[N+](=O)[O-],8.13% (active)
3,Cn1c(C(=O)NCCc2ccsc2)cc2c(=O)n(C)c3ccccc3c21,4.63%
4,C[C@H](NC(=O)[C@@H]1Cc2ccccc2CN1C(=O)OC(C)(C)C)C(=O)NC1CCCC1,-2.43%
5,Cc1c(C)c2ccc(OCC(=O)N3CCN(c4cccc(Cl)c4)CC3)cc2oc1=O,-1.38%
6,COc1cc(-c2nnn(CC(=O)NCc3ccccc3)n2)cc(OC)c1OC,-0.9%
7,Cc1cc(C)c([N+](=O)[O-])cc1-c1ccc(/C=N/NC(=O)c2nonc2N)o1,-3.27%
8,O=C1c2ccccc2C(=O)N1c1cccc2ccccc12,-0.93%
9,O=C1CC(C(F)(F)C(F)(F)C(F)(F)C(F)(F)F)=Nc2ccccc2N1,-4.82%
10,Cc1cc(=O)oc2c(C)c(OCC(=O)NCCc3ccc(S(N)(=O)=O)cc3)ccc12,10.4% (active)
11,CC(=O)Nc1ccc(Nc2c3ccccc3nc3ccccc23)cc1,9.49% (active)
12,Cc1cc(=O)oc2c(C(=O)c3ccccc3)c(OCC(N)=O)ccc12,-0.26%
13,COc1cc(/C=N/Nc2nn3cnnc3c3ccccc23)cc(OC)c1OC,25.2% (active)
14,CN(C)Cc1c(O)ccc2c(=O)c(-c3ccccc3Cl)coc12,-1.33%
15,O=C(O)CS/C(=C\c1ccc(F)cc1)c1nc2ccccc2s1,2.23%
16,COCCNC(=O)c1ccc(-n2c(SCc3cccnc3)nc3ccccc3c2=O)cc1,-1.16%
17,CC(C)(C)CC(=O)Nc1nnc(SCC(=O)NCc2cccs2)s1,20.2% (active)
18,COc1ccc(S(=O)(=O)NC(C)C(=O)NCc2ccncc2)cc1Cl (stereo unspecified),-2.14%
19,CCOC(=O)C1(Cc2ccccc2C)CCCN(C(=O)CCc2c(C)noc2C)C1 (stereo unspecified),0.38%
20,CNC(=O)c1ccsc1NC(=O)c1ccc(S(=O)(=O)N2CCc3ccccc32)cc1,-1.27%
21,CN1CCN(c2cc3c(cc2F)c(=O)c(C(=O)O)cn3CCF)CC1,-0.28%
22,Cc1ccccc1-n1nc(C)c2cc(C(=O)NC3CC3)sc21,-1.43%
23,C=CCOCCN(C)C1=NS(=O)(=O)c2ccccc21,-0.19%
24,CCC(CC)c1nnc(NS(=O)(=O)Cc2ccccc2)s1,-1.98%
25,CCCn1c(SCC(N)=O)nnc1C(C)C,-1.77%
26,CN1CCN(Cc2c(C(=O)N3CCc4ccccc4C3)nc3ccc(Cl)cn23)CC1,1.36%
